In all, about 330,000 compounds went through this assay and about 2,800 (0.85%) were called active.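 The calls were made as follows: active = mean inhibition across replicates of 60% or more, whatever share of single replicates reaches that level; inconclusive = some that reach 60%, reason not given; inactive = mean inhibition across replicates below 60%.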 The entries come from a sample that favours actives as a whole.
experiment: MITF transcriptional activity suppression – cell-based, SK-MEL-5, single point, luciferase, primary screen (AID 488899); conditions: SK-MEL-5 TRPM1 promoter luciferase, 24 h; at 12.5 µM; active compounds read high

SMILES	inhibition
CC(=O)c1ccc(S(=O)(=O)N2CCN(C(=O)/C=C/c3ccc4ccccc4n3)CC2)cc1	72.5% (active)
Cc1nn(Cc2ccc(Cl)cc2)c(Cl)c1/C=N/NC(=O)c1cccnc1	18.6% (inactive)
CC(=O)N1CC[n+]2c(-c3ccc([N+](=O)[O-])cc3)csc21	-4.65% (inactive)
COc1cc(/C=C2\Oc3ccc(C#Cc4ccc(O)cc4)cc3C2=O)cc(OC)c1	73.1% (active)
COc1ccccc1-n1nnnc1S(=O)(=O)Cc1ccc(Cl)cc1	73.6% (active)
CCN(CC(=O)Nc1c(F)cccc1F)C(=O)Cc1cccs1	-11.1% (inactive)
CC(=O)Oc1c(C(=O)c2nnc(C)o2)c(=O)n(Cc2ccccc2)c2ccccc12	66% (active)
O=S(=O)(NCCNS(=O)(=O)c1ccccc1)c1ccccc1	11.2% (inactive)
O=C(CCl)N(Cc1cccc([N+](=O)[O-])c1)c1cccc(Cl)c1	66.2% (active)
COc1cc2ccccc2cc1C(=O)N(CCN(C)C)c1nc2c(F)cccc2s1	2.41% (inactive)
Cc1cccc(N(C(=O)Cn2nnc(-c3ccc(C)o3)n2)C(C(=O)NC2CCCC2)c2ccncc2)c1 (stereo not given)	3.32% (inactive)
Brc1ccc2ncnc(NCc3cccnc3)c2c1	-1.36% (inactive)
Cc1cc2oc(=O)cc(CN3CCN(Cc4ccccc4)CC3)c2cc1C	-7.61% (inactive)
CC(=O)NCCNC(=O)c1cc(-c2cccc3ccccc23)nc2ccccc12	9.13% (inactive)
COc1ccc(CCNc2cc(N3CCN(C(=O)c4ccccc4OC)CC3)ccc2[N+](=O)[O-])cc1OC	77.2% (active)
O=C1c2ccccc2C(=O)N1CC1c2ccccc2CCN1S(=O)(=O)c1ccccc1 (stereo not given)	-6.02% (inactive)
C=CCNc1cnn(-c2ccc(C)cc2)c(=O)c1Cl	-110% (inactive)
CN(C)CCCN(C(=O)c1ccc(S(=O)(=O)N2CCCCCC2)cc1)c1nc2ccc(Br)cc2s1	92.8% (active)
COc1cccc(Oc2ccc(N)cc2)c1	-4.14% (inactive)
CCOc1ccc(-n2cnc3c(=O)[nH]c(N)nc32)cc1	-21.7% (inactive)
N/C(=N\S(=O)(=O)c1ccc(Cl)cc1)N1CCOCC1	1.47% (inactive)
CC1CN(C(=O)CCC(=O)NCCCN2CCC(Cc3ccccc3)CC2)c2cc(Cl)ccc2O1 (stereo not given)	81.8% (active)
CC(=O)Nc1ccc(Nc2c3ccccc3nc3ccccc23)cc1	62.4% (active)

SMILES	inhibition
Cc1cc(C)cc(OCC(=O)NNC(=O)c2cc3ccccc3oc2=O)c1	-14.8% (inactive)
Cc1ccc(NC(=S)NC(NC(=O)Cc2cccc3ccccc23)C(Cl)(Cl)Cl)cc1 (stereo not given)	36% (inactive)
CC(C)OC(=O)CN1CCN(c2ccc(Cl)cc2)CC1	-22.1% (inactive)
COc1ccc(C(=O)OCC(=O)c2cc(C)n(CC3CCCO3)c2C)cc1[N+](=O)[O-] (stereo not given)	-13.5% (inactive)
O=C(Nc1ccc(Br)cn1)C1CCN(S(=O)(=O)c2cccs2)CC1	20.1% (inactive)
O=C(CN1CCc2ccccc2C1)Nc1cccc(S(=O)(=O)N2CCOCC2)c1	4.73% (inactive)
CC(C)c1ccc(Cc2nnc(NCCCO)[nH]c2=O)cc1	-0.574% (inactive)
CCN(CC)c1ccc(/C=N/NC(=O)c2cnccn2)c(O)c1	25.3% (inactive)
CCN(CC)S(=O)(=O)c1cccc(NC(=O)c2ccc(S(=O)(=O)N3CCCC3)cc2)c1	11% (inactive)
CCOC(=O)C(CO)NC(=O)C1(NC(C)=O)CCCC1 (stereo not given)	-14.8% (inactive)
COC(=O)c1sccc1NC(=S)Nc1ccc(C)cc1	-74.3% (inactive)
Cc1ccc(S(=O)(=O)NCc2ccc(C(=O)NC3CCC(C)CC3)cc2)cc1 (stereo not given)	-5.23% (inactive)
COc1ccc(/C=C2\SC(=S)N(CCCC(=O)NC3CCCC3)C2=O)cc1OC	37.5% (inactive)
CC1CC(C)CN(CC(=O)N2c3ccccc3CCc3ccccc32)C1 (stereo not given)	-0.982% (inactive)
CN1CCN(CCCNC(=O)c2ccc(/C=C3\Oc4ccccc4N(Cc4ccc(Cl)cc4)C3=O)cc2)CC1	96.1% (active)
Oc1ccccc1CN1CCN(C(c2ccccc2)c2ccccc2)CC1	5.95% (inactive)
CC(=O)Nc1ccc(S(=O)(=O)NC2Cc3ccccc3C2)cc1	4.61% (inactive)
Cc1ccc2nc(Nc3ccccc3O)nc(-c3ccccc3)c2c1	-6.93% (inactive)
COC(=O)C1CC2=C(CC(C)(C)CC2=O)N(c2ccccc2)C1=O (stereo not given)	-6.85% (inactive)
O=C(c1ccc2c(c1)N(Cc1ccc(F)cc1)C(=O)c1ccccc1S2(=O)=O)N1CCN(c2ccccn2)CC1	7.75% (inactive)
COc1ccccc1N1CCN(/N=C\C(Br)=C\c2ccccc2)CC1	-56.4% (inactive)
CCn1c(CC(=O)Nc2ccc(C)cc2)nnc1SCC(=O)Nc1nc(C)cs1	6.57% (inactive)
CSc1ncc(Sc2ccccc2)c(C(=O)O)n1	5.79% (inactive)

SMILES	inhibition
CCOc1cc(N2CCOCC2)c(OCC)cc1NC(=O)c1ccc(C)s1	4.27% (inactive)
CCCOc1ccc(C(=O)CCC(=O)OC(C)C(=O)Nc2ccc(NC(C)=O)cc2)cc1 (stereo not given)	-26% (inactive)
COc1cc(NC(=O)c2cncc(-c3ccc(C#N)cc3)c2)cc(C(=O)Nc2cccc(C(F)(F)F)c2)c1	71.3% (active)
COc1ccc(C(=O)Nc2cccc(NC(=O)c3ccc(OC)cc3OC)n2)c(OC)c1	-13.3% (inactive)
COc1cc2c(cc1O)C(SC)=NC(C)(C)C2	73.8% (active)
Cc1ccc(NC(=O)/C(=C/c2ccc([N+](=O)[O-])cc2)NC(=O)c2ccccc2)cc1	8.59% (inactive)
CCOc1ccc(CNC(=O)C2CCCN(c3nnc(C)c4c(C)n(-c5ccccc5)nc34)C2)cc1 (stereo not given)	48.5% (inactive)
CN(C)CC(O)COc1ccc(C(C)(C)c2ccc(OCC(O)CN(C)C)cc2)cc1 (stereo not given)	65.7% (active)
COc1cc(SC)ccc1C(=O)Nc1nc(C)cs1	88.5% (active)
CCCCN1CC(CO)Oc2cccc(F)c2S1(=O)=O (stereo not given)	0.622% (inactive)
O=C(Nc1nc2ccc([N+](=O)[O-])cc2s1)c1ccc(S(=O)(=O)N2CCCc3ccccc32)cc1	75.6% (active)
CC(=O)N(CC(O)CO)c1c(I)c(C(=O)NCC(O)CO)c(I)c(C(=O)NCC(O)CO)c1I (stereo not given)	-3.11% (inactive)
Cc1cc(C(=O)CCl)c(C)n1CC1COc2ccccc2O1 (stereo not given)	51.2% (inactive)
NS(=O)(=O)c1ccc(CNC(=O)c2ccc(Cl)cc2[N+](=O)[O-])cc1	10.6% (inactive)
Cc1cc(=O)[nH]c2nnnn12	-4.79% (inactive)
CC(C)(C)c1cc(C(=O)N/N=C/c2ccc([N+](=O)[O-])s2)n[nH]1	85.1% (active)
COc1ccc(C2=NN(c3nc4ccccc4s3)C(=O)C2)cc1	19.7% (inactive)
O=C(NNC(=O)c1ccc2ccccc2c1)c1ccc(Cl)cc1	10.1% (inactive)
Cc1cccc(NC(=O)c2nnn(-c3cccc(C(F)(F)F)c3)c2N)c1	-39.6% (inactive)
C/C(=N\NC(=O)c1ccoc1C)c1ccccc1O	-21.6% (inactive)
Cc1cc(C)n(CC(O)COc2ccc(C(C)(C)C)cc2)n1 (stereo not given)	-18.8% (inactive)
CC1=C(C(=O)OCc2ccccc2)C(c2ccc(C(F)(F)F)cc2)NC(=O)N1CCCCCC(=O)O (stereo not given)	-6.33% (inactive)
CCCSC(=S)NC1CCS(=O)(=O)C1 (stereo not given)	17% (inactive)

SMILES	inhibition
Nc1c(Cl)cc(S(N)(=O)=O)cc1S(N)(=O)=O	-2.87% (inactive)
CN(C(=O)CSc1nncc2ccccc12)C1CCCCC1	-4.81% (inactive)
COc1ccc(Cc2nnc(N/N=C/c3ccccc3O)[nH]c2=O)cc1OC	64% (active)
COc1ccc(/C=N/Nc2ccccc2C(=O)O)cc1	-4.16% (inactive)
O=C(CN1CCOc2ccccc21)N1CCC(Cc2ccccc2)CC1	5.49% (inactive)
CCCCOc1ccc(C(=O)NN2CCN(C)CC2)cc1	-7.2% (inactive)
O=C(Nc1ccc2ccccc2c1[N+](=O)[O-])c1ccccc1	-36.6% (inactive)
O=C1C=C(NS(=O)(=O)c2ccccc2)C(=O)c2ccccc21	65.7% (active)
N#Cc1nc(N)nc(N(c2ccccc2)c2ccccc2)n1	10.4% (inactive)
Cc1ccsc1C(=O)OCC(=O)c1cc(C)n(CC2CCCO2)c1C (stereo not given)	68% (active)
CN(O)C(=S)c1ccccc1	82% (active)
Cc1ccc(Cl)cc1N1CCN(C(=O)c2cccc3c(=O)c(C)c(-c4ccccc4)oc23)CC1	9.36% (inactive)
C=CC1=C(C(=O)O)N2C(=O)[C@@H](NC(=O)/C(=N\OCC(=O)O)c3csc(N)n3)[C@H]2SC1	-2.96% (inactive)
Cc1c(N=Nc2ccc(N(C)C)cc2)c(=O)n(-c2ccccc2)n1C	-25.6% (inactive)
COc1ccccc1-c1nnc2n1N=C(c1ccc(OC(F)F)c(OCC3CC3)c1)CS2	-4.86% (inactive)
COc1ccc(Cc2n[nH]c(=S)n2NC(=O)Nc2ccc(C)cc2)cc1	-46.7% (inactive)
CCN(CC)C(=O)CN(c1cccc([N+](=O)[O-])c1)S(=O)(=O)c1ccccc1	-4.33% (inactive)
O=C(CCl)Nc1cccc(CP(=O)(c2ccccc2)c2ccccc2)c1	5.96% (inactive)
CCOC(=O)c1c(S(=O)(=O)NCC(=O)Nc2ccc(C)cc2)c(C)n(C)c1C	7.89% (inactive)
NC(=O)C1CCN(C(=O)c2cc(S(=O)(=O)N3CCN(c4ccccc4)CC3)ccc2Cl)CC1	4.66% (inactive)
COC(=O)Cc1nc2c(N)nc(N)nc2[nH]c1=O	3.9% (inactive)
